Results taken from PubChem BioAssay.

Each molecule was assayed on Sonic hedgehog protein (Shh) (assay: small-molecule binders of Shh protein, primary screen, biochemical, small-molecule microarray, 635/667 nm fluorescence (AID 1151;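 also: Shh protein binding to compounds spotted on small-molecule microarray slides; score combines spot fluorescence intensity with signal-to-noise across triplicate slides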)). Settings: small-molecule microarray binding, 635 nm fluorescence; higher = more signal.
For `C=CC[C@H](OC(=O)Nc1ccc(SC)cc1)c1ccc(O)c2ccccc12`, the composite z-score was 1.76.
With `O=C1O[C@@H](c2ccccc2)[C@@H](c2ccccc2)N2[C@@H](c3ccc(OCCO)cc3)[C@]3(C(=O)Nc4ccc(C#CC5=CCCCC5)cc43)[C@@H](C(=O)NC[C@H](O)c3ccccc3)[C@H]12` the composite z-score was 1.38.
`O=C1O[C@H](c2ccccc2)[C@H](c2ccccc2)N2[C@H]1[C@@H](C(=O)O)[C@]1(C(=O)Nc3ccc(C#CCCO)cc31)[C@H]2c1ccccc1OCCO` showed a composite z-score of 0.824.
`CC(C)c1ccc(NN2C(C(O)c3ccc(C#N)cc3)C=CC3C(=O)N(c4ccccc4)C(=O)C32)cc1` (stereo not given) was tested, and the composite z-score was -0.163.
`C[N+](C)(C)CCCC[C@@H]1NC(=O)[C@@H]2C[C@H](C(=O)NCCCCCCN)[C@H](c3cccc(OCCO)c3)N2C1=O` showed a composite z-score of 0.691.
`CC(C)[Si]1(C(C)C)OCc2cc(C3CC3)nc(-c3ccc(Oc4ccccc4)cc3)c21` was tested, and the composite z-score was -0.241.
`COCCOC(=O)N1C(=O)[C@@]2(c3cc(C#CC4(O)CCCCCC4)ccc31)[C@H](c1ccc(O)cc1)N1[C@H](c3ccccc3)[C@H](c3ccccc3)OC(=O)[C@H]1[C@@H]2C(=O)N1CCN(c2ncccn2)CC1` was tested, and the composite z-score was 0.185.
Molecule `COC(=O)c1c(CC[C@@H](CO)NC(=O)N[C@@H](C)Cn2cc(-c3ccccn3)nn2)oc(C(C)=O)c1C(=O)OC` has a composite z-score of 1.74.
`CCOC(=O)[C@@H]1CCCCN1C(=O)C(=O)OC` showed a composite z-score of 0.901.
Molecule `CN(C)c1ccc(C(O)C2C=CC3C(=O)NC(=O)C3N2Nc2ccccn2)cc1` (stereo not given) has a composite z-score of 0.862.
`CC#CCO[Si](C#Cc1ccccc1)(C(C)C)C(C)C` gave a composite z-score of 0.12.
Work on `CC(=O)N1CC2(CC2)CC1c1ccccc1` (stereo not given) yielded a composite z-score of -0.515.
With `COCCOC(=O)N1C(=O)[C@@]2(c3cc(C#CCC(C(=O)OC)C(=O)OC)ccc31)[C@H](c1ccc(OCCO)cc1)N1[C@H](c3ccccc3)[C@H](c3ccccc3)OC(=O)[C@H]1[C@@H]2C(=O)N1CCc2cc(OC)c(OC)cc2C1` the composite z-score was 1.8.
`C=CCC(OC(C)=O)[C@@H]1[C@@H](N(Cc2cccc3ccccc23)C(=O)Cc2ccc(F)cc2)c2cc(OCCCO)ccc2N1C(=O)c1ccc2ccccc2c1` (stereo not given in full) showed a composite z-score of 0.508.
With `CN1C2C=C(CCCO)C(C3C(=O)N(C(N)=O)C(=O)C32)C1C1CC1` (stereo not given) the composite z-score was 0.316.
In the case of `CCCN1C(=O)[C@]2(Cc3ccccc31)N=C(c1ccc(OCCCO)cc1)O[C@@H]2c1ccccc1`, the composite z-score is reported as 1.12.
`NCCCCCNC(=O)[C@@H]1C[C@@H]2C(=O)N[C@@H](CCCCN)C(=O)N2[C@@H]1c1ccc(O)cc1` was tested, and the composite z-score was 1.99.
Work on `Cc1ccc(C(C)CC(O)C2C=CC3C(=O)N(c4ccccc4)C(=O)C3N2Nc2ccccc2)o1` (stereo not given) yielded a composite z-score of -0.125.
For `CCCNC(=O)[C@@H]1c2ccccc2C(=O)N(Cc2ccc(OC(F)(F)F)cc2)[C@H]1c1ccc(CO)cc1`, the composite z-score was 0.346.
`CC(C)C(CO)N1C(=O)[C@@H]2[C@H]3C(=O)OCC=C[C@H]3OC23C=CCN(c2ccc(Cl)cc2)C(=O)[C@@H]13` (stereo not given in full) showed a composite z-score of -0.339.
Work on `CC(C)c1ccc(NN2C(C(O)c3ccc(F)cc3)C=CC3C(=O)N(c4ccccc4)C(=O)C32)cc1` (stereo not given) yielded a composite z-score of -0.0155.
`OCCCC1=CC(c2ccc(CN3CCCC3)cc2)N(Cc2cc3c(cc2Br)OCO3)CC1` (stereo not given) was tested, and the composite z-score was 1.04.
Molecule `COc1cc2c(cc1O)C(c1cccs1)N(Cc1cc3c(cc1Br)OCO3)CC2` (stereo not given) has a composite z-score of 0.305.
With `CCCNC(=O)[C@@]1(Sc2ccc(C)cc2)CC(=O)N(C2Cc3ccccc3C2)[C@@H]1c1ccc(CO)cc1I` the composite z-score was 0.737.
`CC(C)=C1C(=O)C(c2ccccc2)=C2CN3C(=O)N(CCc4ccccc4)C(=O)[C@]3(Cc3ccc(C(F)(F)F)cc3)[C@H]21` gave a composite z-score of -1.18.
`COc1cccc(C)c1NC(=O)O[C@H]1[C@H](OC(=O)Nc2ccccc2-c2ccccc2)[C@H](OC(=O)Nc2ccccc2-c2ccccc2)[C@@H](OC)O[C@@H]1CO` showed a composite z-score of 1.39.
Work on `COCCCNC(=O)[C@@]1(CCC(=O)OC(C)(C)C)N=C(c2ccc(OCCCO)cc2)O[C@H]1c1ccccc1N=[N+]=[N-]` yielded a composite z-score of -0.341.
`COc1cc2c(cc1O)C(c1ccc(CN3CCCC3)cc1)N(Cc1cc3c(cc1Br)OCO3)CC2` (stereo not given) gave a composite z-score of -1.01.
`CCCC[C@@H](O)C1=C(COC)C[C@H]2C(=O)N(C)C(=O)[C@H]2[C@H]1CO` gave a composite z-score of 0.882.
For `COC(=O)C(CC#Cc1ccc2c(c1)[C@]1(C(=O)N2)[C@H](c2ccc(O)cc2)N2[C@H](c3ccccc3)[C@H](c3ccccc3)OC(=O)[C@H]2[C@@H]1C(=O)NC[C@H](O)c1ccccc1)C(=O)OC`, the composite z-score was 1.68.
Work on `COC(=O)C1=CC(CCCO)=CC(c2ccc(CN3CCCC3)cc2)N(Cc2cccc(OC(F)(F)F)c2)C=C1C(=O)OC` (stereo not given) yielded a composite z-score of -0.136.
With `NC(=O)NCC#Cc1ccc2c(c1)[C@]1(C(=O)N2)[C@H](c2ccccc2OCCO)N2[C@H](c3ccccc3)[C@H](c3ccccc3)OC(=O)[C@H]2[C@@H]1C(=O)O` the composite z-score was 0.028.
`COC(=O)[C@@H]1N=C(c2ccc(OCCCO)cc2)O[C@@H]1c1ccccc1` gave a composite z-score of -0.703.
`C=CCC(OC(C)=O)[C@@H]1[C@@H](N(Cc2cccc3ccccc23)C(=O)Cc2ccc(OC)cc2)c2cc(OCCCO)ccc2N1C(=O)c1ccc(-c2ccccc2)cc1` (stereo not given in full) gave a composite z-score of 0.112.
With `CC(C)[Si]1(C(C)C)OCc2cc(-c3ccc(-c4ccc(Cl)c(Cl)c4)o3)nc(-c3ccccc3)c21` the composite z-score was -0.128.
